# Assay results from PubChem BioAssay.
# Results filed as inconclusive are left out. Activity calls are given as the source filed them. Unless noted, how the calls were made is not given here.
# Columns and labels:
# [1] = rapamycin-like changes in RPL19A-GFP expression – cell-based, S. cerevisiae, multiplex flow cytometry, primary screen (AID 1862; in the data active means percent of DMSO control GFP below about 86%;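 further: lower values mimic rapamycin by blocking the RPL19A rise seen in DMSO cells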); details: S. cerevisiae RPL19A-GFP strain, flow cytometry fluorescence, 3 h; at 10 µM; stronger effect = lower value
# [2] = TOR pathway GLN3 branch reporter MEP2-GFP changes – S. cerevisiae, multiplex flow cytometry, primary screen (AID 1867;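 active means GFP response, as percent of the DMSO control, above the screen-wide mean plus 3 SD, about 139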;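 further: median GFP channel fluorescence of barcode-gated MEP2-GFP cells measured by flow cytometry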); details: S. cerevisiae MEP2-GFP strain, 3 h, at 10 µM, stronger effect = higher value
# [3] = TOR pathway RTG branch CIT2 reporter changes – S. cerevisiae, GFP fusion, multiplex flow cytometry, primary screen (AID 1870;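 active means percent response above a set limit, the screen-wide mean plus 3 SD, cut at about 130% in these data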;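 further: barcoded CIT2-GFP strain pooled with four other GFP strains with rapamycin as positive control; median GFP fluorescence per well over plate mean of DMSO wells so 100% = DMSO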); details: S. cerevisiae CIT2-GFP expression, 3 h, at 10 µM, stronger effect = higher value
# [4] = TOR pathway LAP4-GFP level changes – S. cerevisiae, multiplex flow cytometry, primary screen (AID 1873;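 active means GFP signal, as percent of the solvent control, above the screen mean plus 3 SD, about 149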); details: S. cerevisiae LAP4-GFP expression, 3 h, at 10 µM, stronger effect = higher value
# [5] = reduced mouse 2C T cell binding to pMHC/ICAM-1 vesicles – MLPCN validation set, flow cytometry, LFA-1/ICAM-1 modulator project, pilot screen (AID 2523;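 active means response below a set limit, under 55% cells CD8-positive and vesicle-bound, and CD8 cells' 90th-percentile brightness under 279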;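 on vesicle binding response: mean PE anti-B7-1 fluorescence of CD8+ cells relative to row control; 100% = QL9-loaded vesicles with DMSO vehicle in the same plate row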); details: 2C mouse CD8+ T cells, at 7 µM, stronger effect = lower value; double positive events: measured here: CD8+/vesicle+ event percentage
# [6] = target: Integrin beta-1 (Homo sapiens) + Integrin alpha-4 (Homo sapiens) (UniProt P13612+P05556); experiment: alpha4beta1 integrin LIBS antibody binding reduction – U937 cells, HUTS-21 mAb, flow cytometry, validation set, VLA-4 allosteric modulator project, pilot screen (AID 2674;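 active means inhibition above 50%, about 3 SD of the validation set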;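 further: antibody binding induced by the VLA-4 ligand LDV present at three times its Kd; 0% = LDV ligand with antibody and no compound and 100% = antibody without LDV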); details: HUTS-21 LIBS mAb binding, at 6.7 µM, stronger effect = higher value
# Sequence of Integrin beta-1 (Homo sapiens) + Integrin alpha-4 (Homo sapiens) (P05556 whole entry, looked up): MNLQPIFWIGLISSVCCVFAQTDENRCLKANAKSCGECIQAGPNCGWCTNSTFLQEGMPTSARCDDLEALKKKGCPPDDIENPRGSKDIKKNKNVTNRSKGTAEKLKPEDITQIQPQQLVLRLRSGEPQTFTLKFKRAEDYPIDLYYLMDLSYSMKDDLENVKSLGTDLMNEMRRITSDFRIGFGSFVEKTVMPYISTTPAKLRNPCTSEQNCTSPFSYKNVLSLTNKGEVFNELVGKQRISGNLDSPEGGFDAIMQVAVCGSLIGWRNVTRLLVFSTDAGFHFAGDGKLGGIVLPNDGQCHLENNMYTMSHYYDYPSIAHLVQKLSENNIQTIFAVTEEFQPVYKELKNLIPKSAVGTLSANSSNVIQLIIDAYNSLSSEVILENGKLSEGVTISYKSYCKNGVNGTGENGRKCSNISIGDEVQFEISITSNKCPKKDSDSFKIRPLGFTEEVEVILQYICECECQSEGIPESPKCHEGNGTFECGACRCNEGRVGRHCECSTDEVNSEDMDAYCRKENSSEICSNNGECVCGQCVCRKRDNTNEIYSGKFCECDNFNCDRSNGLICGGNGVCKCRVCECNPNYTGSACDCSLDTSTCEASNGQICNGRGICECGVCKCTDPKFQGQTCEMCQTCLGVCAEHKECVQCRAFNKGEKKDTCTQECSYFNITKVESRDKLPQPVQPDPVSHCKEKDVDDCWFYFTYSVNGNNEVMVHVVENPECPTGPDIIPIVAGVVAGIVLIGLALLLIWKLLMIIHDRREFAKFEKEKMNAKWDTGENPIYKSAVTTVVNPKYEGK
# Sequence of Integrin beta-1 (Homo sapiens) + Integrin alpha-4 (Homo sapiens) (P13612 whole entry, looked up): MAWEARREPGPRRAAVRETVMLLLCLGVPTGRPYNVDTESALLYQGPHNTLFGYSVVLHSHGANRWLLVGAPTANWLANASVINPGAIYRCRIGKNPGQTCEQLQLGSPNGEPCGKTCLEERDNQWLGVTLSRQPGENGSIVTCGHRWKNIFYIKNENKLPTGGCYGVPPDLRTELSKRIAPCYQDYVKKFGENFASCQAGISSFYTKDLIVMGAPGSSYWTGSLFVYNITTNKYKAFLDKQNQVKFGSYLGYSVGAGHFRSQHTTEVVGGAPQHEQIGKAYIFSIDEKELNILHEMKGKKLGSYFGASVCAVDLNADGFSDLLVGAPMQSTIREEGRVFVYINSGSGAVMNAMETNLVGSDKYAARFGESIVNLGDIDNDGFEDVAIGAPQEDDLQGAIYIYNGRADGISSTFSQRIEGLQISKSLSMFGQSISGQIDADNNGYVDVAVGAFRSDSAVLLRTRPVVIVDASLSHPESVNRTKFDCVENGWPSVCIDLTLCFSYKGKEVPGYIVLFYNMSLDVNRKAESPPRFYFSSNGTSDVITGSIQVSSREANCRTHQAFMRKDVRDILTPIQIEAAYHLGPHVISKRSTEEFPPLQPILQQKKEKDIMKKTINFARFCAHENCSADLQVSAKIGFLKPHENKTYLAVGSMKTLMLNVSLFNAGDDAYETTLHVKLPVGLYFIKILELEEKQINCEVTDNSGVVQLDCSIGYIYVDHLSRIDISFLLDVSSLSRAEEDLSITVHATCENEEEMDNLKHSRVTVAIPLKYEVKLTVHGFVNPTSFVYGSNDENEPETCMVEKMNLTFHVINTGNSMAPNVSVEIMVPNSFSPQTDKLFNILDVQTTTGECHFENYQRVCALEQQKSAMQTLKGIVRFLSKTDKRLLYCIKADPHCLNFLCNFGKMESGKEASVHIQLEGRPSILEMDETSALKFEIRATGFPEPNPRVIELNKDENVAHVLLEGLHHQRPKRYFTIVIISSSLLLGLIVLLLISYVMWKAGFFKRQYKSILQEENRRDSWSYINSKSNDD
# [7] = calorie-restriction mimetic ROS inhibitors, yeast – validation compound set, pilot screen (AID 2706;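 active means superoxide response below 65% of plate, a cut near 3 SD across the whole screen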;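 further: yeast exposed to compound for one week at 30 degrees C before staining; 100% = mean of all compound wells on the same plate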); details: S. cerevisiae aging, superoxide DHE fluorescence; at 10 µM; stronger effect = lower value
# [8] = target: Beta-adrenergic receptor kinase 1 (Homo sapiens) (UniProt P25098); experiment: GRK2 binders displacing RNA aptamer, biochemical, validation, human GRK2, bead flow cytometry (AID 488806;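 active means aptamer binding inhibition above 30%, about 3 SD of noise from non-fluorescent compounds; inactive means inhibition at or below 30%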); details: bead-bound GRK2, FAM-aptamer displacement, at 10 µM, stronger effect = higher value
# [9] = target: AP-2 complex subunit beta (Homo sapiens) (UniProt P63010); experiment: beta-arrestin/AP2 interaction blockers – biochemical, validation set, GST-AP2 beads, flow cytometry, pilot screen (AID 504541;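 active means inhibition above 54%, about 3 SD of non-fluorescent compounds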;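 further: AP2 carries R879A mutation and is captured from E. coli lysate; bead-bound FITC arrestin peptide fluorescence measuring arrestin peptide binding to AP2; 0% = DMSO wells and 100% = excess unlabeled arrestin peptide control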); details: FITC arrestin peptide, at 10 µM, stronger effect = higher value
# Sequence of AP-2 complex subunit beta (Homo sapiens) (P63010 whole entry, looked up, one chain of several): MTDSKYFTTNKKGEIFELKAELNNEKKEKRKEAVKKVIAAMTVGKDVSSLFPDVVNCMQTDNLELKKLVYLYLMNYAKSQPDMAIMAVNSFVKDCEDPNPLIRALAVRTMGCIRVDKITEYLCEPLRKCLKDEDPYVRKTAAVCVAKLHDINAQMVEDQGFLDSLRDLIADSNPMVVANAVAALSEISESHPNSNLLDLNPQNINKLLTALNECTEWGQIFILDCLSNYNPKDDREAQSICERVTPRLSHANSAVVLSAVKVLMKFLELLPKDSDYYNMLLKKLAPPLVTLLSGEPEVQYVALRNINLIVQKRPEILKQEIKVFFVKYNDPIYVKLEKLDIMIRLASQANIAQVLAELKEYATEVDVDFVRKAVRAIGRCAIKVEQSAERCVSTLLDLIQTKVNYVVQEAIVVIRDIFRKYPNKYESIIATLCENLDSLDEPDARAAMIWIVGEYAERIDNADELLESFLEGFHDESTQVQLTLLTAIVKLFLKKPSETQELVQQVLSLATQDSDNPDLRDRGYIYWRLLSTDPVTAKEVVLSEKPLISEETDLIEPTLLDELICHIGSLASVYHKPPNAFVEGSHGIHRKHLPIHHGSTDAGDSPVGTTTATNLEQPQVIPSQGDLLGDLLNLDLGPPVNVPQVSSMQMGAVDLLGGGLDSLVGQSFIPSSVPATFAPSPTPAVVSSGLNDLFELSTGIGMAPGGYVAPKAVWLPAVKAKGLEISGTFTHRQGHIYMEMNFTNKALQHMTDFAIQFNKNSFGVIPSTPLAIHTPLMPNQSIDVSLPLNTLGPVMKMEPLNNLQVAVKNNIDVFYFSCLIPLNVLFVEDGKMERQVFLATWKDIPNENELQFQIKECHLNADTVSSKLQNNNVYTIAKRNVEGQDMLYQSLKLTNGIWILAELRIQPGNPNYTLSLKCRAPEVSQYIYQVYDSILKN
# [10] = cytosolic pH regulators acting via V-ATPase – S. cerevisiae, pHLuorin, HTS validation (AID 504600; in the data active means response above about 15%;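 further: plate controls were DMSO for no effect and reference compound for full effect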); details: V-ATPase proton transport, at 10 µM, stronger effect = higher value
# [11] = system: anti-desmoglein-3 scFv antibody binding to human DSG3; experiment: blockers of pathogenic pemphigus antibody–desmoglein-3 binding – biochemical, validation compound set, bead-based, flow cytometry, pilot screen (AID 588368;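 active means binding below the plate cutoff, the plate median minus 3 SD, with a reading above zero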;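 further: signal is the median channel fluorescence of bead-bound GFP antibody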); details: Protein G beads, DSG3-Fc, scFv-GFP binding, at 10 µM, stronger effect = lower value
# [12] = system: Botulinum neurotoxin type F light chain protease (Clostridium botulinum); experiment: Clostridium botulinum type F light chain protease inhibitors, microsphere substrate cleavage, validation (AID 588459); details: multiplex microsphere protease substrate cleavage assay, flow cytometry; at 10 µM; stronger effect = higher value
# [13] = target: Botulinum neurotoxin type A (Clostridium botulinum) (UniProt P0DPI0); experiment: BoNT/A light chain protease inhibitors, biochemical, multiplex microsphere flow cytometry, validation set (AID 588460); details: at 10 µM, stronger effect = higher value
# [14] = target: Lethal factor (Bacillus anthracis) (UniProt P15917); experiment: Bacillus anthracis lethal factor inhibition, microsphere flow cytometry protease assay, validation at 10 µM (AID 588461); details: multiplex microsphere protease cleavage assay, stronger effect = higher value
# Sequence of Lethal factor (Bacillus anthracis) (P15917 whole entry, looked up): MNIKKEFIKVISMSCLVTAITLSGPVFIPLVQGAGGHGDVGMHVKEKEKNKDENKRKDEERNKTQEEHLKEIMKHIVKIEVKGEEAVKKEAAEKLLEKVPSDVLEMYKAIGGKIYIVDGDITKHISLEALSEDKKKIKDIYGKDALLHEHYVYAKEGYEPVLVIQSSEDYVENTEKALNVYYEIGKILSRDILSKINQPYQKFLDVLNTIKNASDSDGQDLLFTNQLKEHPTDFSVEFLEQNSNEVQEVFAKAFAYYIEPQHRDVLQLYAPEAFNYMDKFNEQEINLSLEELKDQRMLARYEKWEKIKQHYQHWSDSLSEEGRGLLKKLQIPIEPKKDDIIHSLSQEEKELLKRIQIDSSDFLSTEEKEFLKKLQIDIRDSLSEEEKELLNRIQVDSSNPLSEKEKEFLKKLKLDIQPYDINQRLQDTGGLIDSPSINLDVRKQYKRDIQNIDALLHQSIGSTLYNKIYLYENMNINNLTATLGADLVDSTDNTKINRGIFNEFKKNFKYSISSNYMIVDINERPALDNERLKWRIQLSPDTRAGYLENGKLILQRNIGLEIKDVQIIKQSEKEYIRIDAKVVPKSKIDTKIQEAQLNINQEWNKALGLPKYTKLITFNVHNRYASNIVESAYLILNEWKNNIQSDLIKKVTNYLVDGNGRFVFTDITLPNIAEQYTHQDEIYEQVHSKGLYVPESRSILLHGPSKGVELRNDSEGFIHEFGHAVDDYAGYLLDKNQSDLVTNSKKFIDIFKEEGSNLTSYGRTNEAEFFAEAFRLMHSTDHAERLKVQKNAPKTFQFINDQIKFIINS
# [15] = Nile Red efflux blockade in pump-expressing yeast – validation compound set, multiplex, phenotypic, pilot screen (AID 588506;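 active means efflux inhibition above 0.42, the validation set average plus 4 SD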;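 further: Nile Red retained in cells so higher fluorescence means more efflux inhibition; 0 = negative control wells and 1 = enniatin B 25 µM full block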); details: S. cerevisiae pump-expressing triplex, Nile Red efflux flow cytometry; at 10 µM; stronger effect = higher value
# [16] = target: ATP-binding cassette sub-family B member 6 (Homo sapiens) (UniProt Q9NP58); experiment: blockers of ABCB6-driven porphyrin uptake – K562-ABCB6 cells, flow cytometry, validation set, pilot screen (AID 588550;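 active means inhibition above the screen-wide mean plus 3 SD, about 51%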;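 further: 0% = DMSO wells and 100% = benzethonium chloride 70 µM positive control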); details: K562-ABCB6 porphyrin accumulation, 1 h, at 10 µM, stronger effect = higher value
# Sequence of ATP-binding cassette sub-family B member 6 (Homo sapiens) (Q9NP58 whole entry, looked up): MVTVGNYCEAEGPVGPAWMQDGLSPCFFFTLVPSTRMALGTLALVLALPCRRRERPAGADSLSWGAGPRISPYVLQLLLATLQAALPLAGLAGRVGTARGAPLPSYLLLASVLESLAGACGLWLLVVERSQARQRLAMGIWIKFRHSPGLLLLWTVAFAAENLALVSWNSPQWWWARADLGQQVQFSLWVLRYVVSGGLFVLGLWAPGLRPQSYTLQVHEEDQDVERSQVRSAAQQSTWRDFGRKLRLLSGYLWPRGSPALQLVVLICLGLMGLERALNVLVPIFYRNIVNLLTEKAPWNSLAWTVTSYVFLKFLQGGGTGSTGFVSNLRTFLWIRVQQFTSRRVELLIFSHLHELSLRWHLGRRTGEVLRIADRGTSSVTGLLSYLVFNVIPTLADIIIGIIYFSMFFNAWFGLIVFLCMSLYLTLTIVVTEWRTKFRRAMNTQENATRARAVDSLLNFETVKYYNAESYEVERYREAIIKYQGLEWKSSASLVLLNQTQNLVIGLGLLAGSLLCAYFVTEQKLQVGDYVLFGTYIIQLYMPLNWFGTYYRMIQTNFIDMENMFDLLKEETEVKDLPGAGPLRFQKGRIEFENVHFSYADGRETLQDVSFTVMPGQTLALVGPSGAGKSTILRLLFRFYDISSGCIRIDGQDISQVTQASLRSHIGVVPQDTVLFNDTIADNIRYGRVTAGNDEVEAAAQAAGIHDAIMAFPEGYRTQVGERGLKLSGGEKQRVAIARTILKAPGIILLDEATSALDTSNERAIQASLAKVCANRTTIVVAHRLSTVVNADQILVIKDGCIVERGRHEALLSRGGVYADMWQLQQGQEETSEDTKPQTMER
# [17] = AML differentiation inducers, ER-HoxA9 marrow cells – cell-based, GFP/MAC1 double positive, flow cytometry, validation set, primary screen (AID 588685;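 active means differentiation response of at least 50%, scaled between solvent and reference control, from cells with both markers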;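 further: compound exposure lasts four days before antibody staining and flow analysis; 0% = DMSO wells and 100% = 5 µM fulvestrant positive control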); details: stronger effect = higher value
Compound,percent of DMSO control GFP [1],GFP response vs DMSO [2],percent response of DMSO control [3],GFP response vs DMSO [4],double positive events [5] [%],vesicle binding response [5],inhibition [6],superoxide response (% of plate) [7],aptamer binding inhibition [8],inhibition [9],response [10],binding (% of control) [11],inhibition [12],inhibition [13],inhibition [14],efflux inhibition (fraction of control) [15],inhibition [16],differentiation response [17]
NCC1(c2ccc3c(c2)OCCO3)CCCC1,98.3% (inactive),101% (inactive),97.9% (inactive),89.3% (inactive),60.7,107% (inactive),-51.5% (inactive),101% (inactive),1% (inactive),6.32% (inactive),-0.06% (inactive),98.8% (inactive),0.5% (inactive),-0.6% (inactive),0.5% (inactive),0.06 (inactive),6% (inactive),1.41% (inactive)
CC(C)[C@H]1C(=O)N2CCC[C@H]2[C@]2(O)O[C@](NC(=O)[C@@H]3C=C4c5cccc6[nH]cc(c56)C[C@H]4N(C)C3)(C(C)C)C(=O)N12,99% (inactive),108% (inactive),102% (inactive),123% (inactive),59.8,192% (inactive),–,38.3% (active),8% (inactive),3.83% (inactive),-7.73% (inactive),105% (inactive),-15.7% (inactive),-5% (inactive),-64.2% (inactive),0.25 (inactive),-96% (inactive),-2.03% (inactive)
COC1=CC(=O)OC(/C=C/c2ccccc2)C1 (stereo not given),102% (inactive),105% (inactive),105% (inactive),104% (inactive),56.3,194% (inactive),13.8% (inactive),101% (inactive),-1% (inactive),47% (inactive),-10.4% (inactive),106% (inactive),3.9% (inactive),1.1% (inactive),5.6% (inactive),0.06 (inactive),4% (inactive),22.4% (inactive)
CC(=O)c1ccc(-c2ccccc2)cc1,97% (inactive),120% (inactive),110% (inactive),84.7% (inactive),63.6,339% (inactive),-15.8% (inactive),96.8% (inactive),-3% (inactive),-0.36% (inactive),1% (inactive),108% (inactive),-2.6% (inactive),-1.2% (inactive),-1.9% (inactive),-0.06 (inactive),14% (inactive),4.91% (inactive)
O=C(O)CCCc1ccc(N(CCCl)CCCl)cc1,101% (inactive),103% (inactive),98.8% (inactive),97.4% (inactive),63.4,148% (inactive),23.1% (inactive),93.9% (inactive),4% (inactive),1.29% (inactive),-5.67% (inactive),105% (inactive),-4% (inactive),-2.1% (inactive),-3.4% (inactive),0.48 (active),8% (inactive),17.6% (inactive)
CN(C)[C@@H]1C(=O)C(C(N)=O)=C(O)[C@@]2(O)C(=O)C3=C(O)c4c(O)cccc4[C@@](C)(O)[C@H]3[C@H](O)[C@@H]12,102% (inactive),98.9% (inactive),105% (inactive),97.4% (inactive),56.9,155% (inactive),6.29% (inactive),99.8% (inactive),26% (inactive),34.2% (inactive),4.02% (inactive),87.9% (inactive),-9.4% (inactive),-5.3% (inactive),-12.6% (inactive),-0.31 (inactive),3% (inactive),-18% (inactive)
C[C@H]1CCC[C@H](O)CCCCCc2cc(O)cc(O)c2C(=O)O1,104% (inactive),94.8% (inactive),106% (inactive),87.3% (inactive),52.7,191% (inactive),-7.7% (inactive),106% (inactive),-4% (inactive),-16.7% (inactive),3% (inactive),106% (inactive),0.3% (inactive),-0.8% (inactive),-4.3% (inactive),-0.28 (inactive),9% (inactive),-34.1% (inactive)
Cc1cc(Cl)ccc1OC(C)C(=O)O (stereo not given),97.9% (inactive),108% (inactive),111% (inactive),74.8% (inactive),58.2,208% (inactive),-6.15% (inactive),135% (inactive),-5% (inactive),0.4% (inactive),3.15% (inactive),105% (inactive),3.9% (inactive),0.5% (inactive),–,0.37 (inactive),9% (inactive),7.37% (inactive)
CC(=O)[C@H]1CC[C@H]2[C@@H]3CC[C@H]4C[C@H](O)CC[C@]4(C)[C@H]3C(=O)C[C@]12C,100% (inactive),97.9% (inactive),92% (inactive),106% (inactive),60.9,146% (inactive),6.29% (inactive),110% (inactive),3% (inactive),42.5% (inactive),-11.1% (inactive),99.5% (inactive),0.8% (inactive),2.5% (inactive),-1.9% (inactive),0.14 (inactive),5% (inactive),46.6% (inactive)
